Inconclusive results are not listed. A number with no mark means an inactive call. Calls follow the shape of the dose curve; as a rule, active = well fitted curve in the direction sought with a large enough effect in the repeat runs; inconclusive = weak or mixed curves; inactive = no such curve, though single readings can be large; an effect the other way counts as inactive or inconclusive.
% is scaled to controls: 0 for no effect and ±100 for the full control effect.

One test is described as follows: A CellTox Green Cytotoxicity Assay to monitor cytotoxicity in HEK293 cells - 40 hour (AID 1224871). Also: nearly all actives have a fitted effect of over 45% in size. Particulars: CellTox Green fluorescence; series mostly up to 76.8 µM; cytotoxicity increase: at the top concentration. The essentials:
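Homogeneous no-lysis format: HEK293 cell suspension mixed with CellTox Green reagent, seeded, incubated 5 h at 37 C/5% CO2, then dosed by pintool with compound in DMSO.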
As to `CC(C)C(C)C`, the “cytotoxicity increase” value is 2.5%.

As to `CCCc1ncc(C(=O)O)s1`, the “cytotoxicity increase” value was 0.922% [at 35.3 µM].

As to `CN(C)CCCN(C)C`, the cytotoxicity increase is -1.24% [at 6.97 µM].

With `BrCCOc1ccccc1`, the “cytotoxicity increase” value is 16.5%.

With `CC(=O)SC[C@@H](C)C(=O)N1CCC[C@H]1C(=O)N[C@@H](Cc1ccccc1)C(=O)O`, the “cytotoxicity increase” value was -0.395% [at 35.3 µM].

In the case of `CC(=O)SCC(CC(=O)c1ccc(C)cc1)C(=O)O` (stereo unspecified), the “cytotoxicity increase” value was -7.38% [at 35.3 µM].

Turning to `C/C(=N\O)c1ccc(OCC(=O)N2CCCCC2)cc1`, the “cytotoxicity increase” value was -10% [at 35.3 µM].

Consider `C=CC(C)(CCC=C(C)C)OC(=O)C(C)C` (stereo unspecified), for which the “cytotoxicity increase” value is -10.5%.

Turning to `Cc1cccc(N)n1`, the “cytotoxicity increase” value is -11.9%.

`CC(=O)Oc1ccc(C(C)=O)cc1`: the “cytotoxicity increase” value is 5.83%.

In the case of `CC(C)(C)OC(=O)c1ccccc1C(=O)O`, the “cytotoxicity increase” value is -5.38%.

With `C/C=C(\C)C=O`, the “cytotoxicity increase” value is -16.9%.

Regarding `CNC(C)=O`, the “cytotoxicity increase” value was -12.4%.

Turning to `NNC(=O)OCc1ccccc1`, the “cytotoxicity increase” value was -7.12%.

For the compound `CC(C)(C)C(=O)CC(=O)C(C)(C)C`, the “cytotoxicity increase” value was -22.8%.

`COCCCOc1cc(C[C@@H](C[C@H](N)[C@@H](O)C[C@H](C(=O)NCC(C)(C)C(N)=O)C(C)C)C(C)C)ccc1OC`: the “cytotoxicity increase” value was -19.1% [at 35.3 µM].

On to `CN(C)c1ccncc1`, for which the “cytotoxicity increase” value was -9.15%.

With `COC(=O)c1ccc(NC(C)=O)cc1OC`, the “cytotoxicity increase” value is -0.962% [at 35.3 µM].

For `CO/N=C(\C(=O)O)c1csc(NC(=O)CCl)n1`, the “cytotoxicity increase” value was -5.58% [at 35.3 µM].

Consider `CC(CN1CC(=O)NC(=O)C1)N1CC(=O)NC(=O)C1` (stereo unspecified), for which the “cytotoxicity increase” value was -12.3%.

For `CCOCCOCCOC(C)=O`, the “cytotoxicity increase” value is 8.74%.

Regarding `CCOC(=O)c1ccc(N(C)C)cc1`, the “cytotoxicity increase” value is -2.08%.

`O=C(CCBr)N1CCN(C(=O)CCBr)CC1`: the “cytotoxicity increase” value was 6.71% [at 35.3 µM].

In the case of `Cc1ccc(Br)cc1`, the “cytotoxicity increase” value was 10.8%.

As for `Cc1ccc(O)c(C(=O)c2ccccc2)c1`, the “cytotoxicity increase” value was 25.8%.

On to `C[Si](C)(C)O[Si](O)(O)O`, for which the “cytotoxicity increase” value was 3.5%.

As for `Cc1cc(O)c(Cl)cc1C`, the “cytotoxicity increase” value is 19.1%.

Regarding `C[C@@H]1NC(=O)[C@@H](N)CNC(=O)[C@H](C2CCNC(N)=N2)NC(=O)/C(=C/NC(N)=O)NC(=O)[C@H](CNC(=O)C[C@@H](N)CCCN)NC1=O` (stereo partly specified), the cytotoxicity increase was 21.6% [at 0.29 µM].

For `COc1cc(C(=O)NC2CCCNC2)cc(OC)c1OC` (stereo unspecified), the “cytotoxicity increase” value is -5.42% [at 35.3 µM].

In the case of `C=CC(=O)OCC[N+](C)(C)C`, the “cytotoxicity increase” value was 7.03%.

For `CC1(C)CC(N)CC(C)(C)N1`, the “cytotoxicity increase” value is -4.83%.

In the case of `CC1=C(O)C(=O)CO1`, the “cytotoxicity increase” value is -2.06%.

Consider `C[n+]1ccccc1/C=N/O`, for which the “cytotoxicity increase” value was -8.9% [at 35.3 µM].

A short description of the next test: qHTS RealTime-Glo MT Cell Viability Assay in HEK293 cells - 16 hour (AID 1224872). Also: top concentration of the series differs between compounds; nearly all actives have a fitted effect of over 50% in size. Particulars: RealTime-Glo luminescence; series mostly up to 76.8 µM; activity change, negative = cytotoxicity: at the top concentration. Summed up: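 Tox21 10K qHTS, HEK293, 600 cells/well, RealTime-Glo reagent co-dispensed with cells; 5 h preincubation, compound by pintool, 37 C, luminescence at 0–40 h.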
As for `O=C(O)P(=O)(O)O`, the “activity change, negative = cytotoxicity” value was 2.98% [at 35.3 µM].

With `COc1cc2nc(N3CCN(C(=O)C4CCCO4)CC3)nc(N)c2cc1OC` (stereo unspecified), the “activity change, negative = cytotoxicity” value was 0.531% [at 35.3 µM].

`CCCc1ncc(C(=O)O)s1`: the “activity change, negative = cytotoxicity” value is 1.37% [at 35.3 µM].

Regarding `CN(C)CCCN(C)C`, the activity change, negative = cytotoxicity is -4.3% [at 6.97 µM].

For `CN(C)CCc1c[nH]c2ccc(CS(=O)(=O)N3CCCC3)cc12`, the “activity change, negative = cytotoxicity” value is -0.667% [at 35.3 µM].

For `CC(=O)SC[C@@H](C)C(=O)N1CCC[C@H]1C(=O)N[C@@H](Cc1ccccc1)C(=O)O`, the “activity change, negative = cytotoxicity” value was 1.49% [at 35.3 µM].

In the case of `CC(=O)SCC(CC(=O)c1ccc(C)cc1)C(=O)O` (stereo unspecified), the “activity change, negative = cytotoxicity” value was 7.13% [at 35.3 µM].

As for `C/C(=N\O)c1ccc(OCC(=O)N2CCCCC2)cc1`, the “activity change, negative = cytotoxicity” value was -11% [at 35.3 µM].

`C=CC(C)(CCC=C(C)C)OC(=O)C(C)C` (stereo unspecified): the “activity change, negative = cytotoxicity” value is 3.11%.

In the case of `Cc1cccc(N)n1`, the “activity change, negative = cytotoxicity” value was -4.99%.

In the case of `CC(=O)Oc1ccc(C(C)=O)cc1`, the “activity change, negative = cytotoxicity” value is -4.19%.

In the case of `CC(C)(C)OC(=O)c1ccccc1C(=O)O`, the “activity change, negative = cytotoxicity” value is 2.31%.

In the case of `C/C=C(\C)C=O`, the “activity change, negative = cytotoxicity” value is 13.4%.

For the compound `CNC(C)=O`, the “activity change, negative = cytotoxicity” value was 6.43%.

Turning to `CC(C)(C)C(=O)CC(=O)C(C)(C)C`, the “activity change, negative = cytotoxicity” value is -20.4%.

Regarding `COCCCOc1cc(C[C@@H](C[C@H](N)[C@@H](O)C[C@H](C(=O)NCC(C)(C)C(N)=O)C(C)C)C(C)C)ccc1OC`, the “activity change, negative = cytotoxicity” value was -0.913% [at 35.3 µM].

With `CN(C)c1ccncc1`, the “activity change, negative = cytotoxicity” value is -9.28%.

Regarding `COC(=O)c1ccc(NC(C)=O)cc1OC`, the “activity change, negative = cytotoxicity” value is 2.18% [at 35.3 µM].

In the case of `CC(CN1CC(=O)NC(=O)C1)N1CC(=O)NC(=O)C1` (stereo unspecified), the “activity change, negative = cytotoxicity” value was -3.28%.

For `CCOCCOCCOC(C)=O`, the “activity change, negative = cytotoxicity” value was 9.22%.

For the compound `CCOC(=O)c1ccc(N(C)C)cc1`, the “activity change, negative = cytotoxicity” value was -10.4%.

As to `O=C(CCBr)N1CCN(C(=O)CCBr)CC1`, the “activity change, negative = cytotoxicity” value was 2.38% [at 35.3 µM].

Regarding `Cc1ccc(O)c(C(=O)c2ccccc2)c1`, the “activity change, negative = cytotoxicity” value was -10.8%.

Turning to `CC(=O)O[C@@H]1CC2C3CCc4cc(OC(=O)c5ccccc5)ccc4C3CCC2(C)[C@H]1OC(C)=O` (stereo partly specified), the “activity change, negative = cytotoxicity” value was 1.92% [at 35.3 µM].

`Cc1cc(O)c(Cl)cc1C`: the “activity change, negative = cytotoxicity” value is 0.487%.

Turning to `C[C@@H]1NC(=O)[C@@H](N)CNC(=O)[C@H](C2CCNC(N)=N2)NC(=O)/C(=C/NC(N)=O)NC(=O)[C@H](CNC(=O)C[C@@H](N)CCCN)NC1=O` (stereo partly specified), the activity change, negative = cytotoxicity is 0.93% [at 0.29 µM].

Take `C=C(C)C(=O)OCCOC1CC2CC1C1C=CCC21` (stereo unspecified): the “activity change, negative = cytotoxicity” value was 3.33%.

Consider `CC1(C)CC(N)CC(C)(C)N1`, for which the “activity change, negative = cytotoxicity” value is 19.1%.
